Screening data (PubChem)
Rows were chosen to be rich in hits. Some 4.1% of all compounds tested hit in one or more screens of this group.
A1 inh: caspase 3/7 activation in MEF A1-2A-BIM cells, primary screen, A1 inhibitor project, cell-based, luminescence, HTS. caspase activation, % (no concentration beside the values). 330,000 tested, 0.066% active. Caspase-Glo 3/7 luminescence, 3 h; percent of clofoctol response, vehicle zero;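 active = over half of replicate activation scores above 10%, or exactly half above 10 with the replicate mean above 10; inconclusive = replicate mean below 10 yet half the replicates above 10; inactive = over half of replicates below 10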
CSC inhib: cancer stem cell viability inhibitors, primary screen, luminescence | cancer stem cell-like cells viability | inhibition, % at 7.5 µM | 300,000 tested, 1.1% active; in the data active = inhibition above about 75%; inconclusive = no clear call, values can overlap the other calls; tested in HMLE shEcad cells
Beta apoptosis: inhibitors of cytokine-induced beta cell apoptosis, primary screen, luminescence; 300,000 tested, 0.8% active; protection from apoptosis, % (no concentration beside the values); INS-1E cytokine-induced death, ATP luminescence, 48 h; percent of positive-control rescue, neutral wells zero; AID 435005, 2010;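 active = Every replicate reaches about 75%, or at least half do and their mean reaches it too, limit read from the data; inconclusive = At least half of replicates reach the limit but their mean does not; inactive = Under half of replicates reach the limit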;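 also: higher means more ATP so stronger rescue from cytokine killing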
aSyn 5UTR inh: MLPCN primary screen, SNCA 5' untranslated region; alpha-synuclein 5'UTR reporter, inhibitor activity; inhibition, % (tested at 7.5 µM); 300,000 tested, 0.82% active; AID 1813, 2009; in the data active = inhibition above about 60%; inconclusive = no clear call, values can overlap the other calls;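 also: H4 neuroglioblastoma cells stably carrying SNCA 5'UTR luciferase fusion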
Mdm2 MdmX PPI: inhibitors of human Mdm2-MdmX association, primary screen, cell-based, luminescence, split luciferase, SaOS-2, uHTS; Protein Mdm4 (Homo sapiens) + E3 ubiquitin-protein ligase Mdm2 (Homo sapiens), …; inhibition, % at 8 µM; 330,000 tested, 3% active; SaOS-2 split-luciferase Mdm2/MdmX complementation;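 active = inhibition of at least 50% at 8 µM in the primary screen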
Target sequence (O15151 whole entry, looked up): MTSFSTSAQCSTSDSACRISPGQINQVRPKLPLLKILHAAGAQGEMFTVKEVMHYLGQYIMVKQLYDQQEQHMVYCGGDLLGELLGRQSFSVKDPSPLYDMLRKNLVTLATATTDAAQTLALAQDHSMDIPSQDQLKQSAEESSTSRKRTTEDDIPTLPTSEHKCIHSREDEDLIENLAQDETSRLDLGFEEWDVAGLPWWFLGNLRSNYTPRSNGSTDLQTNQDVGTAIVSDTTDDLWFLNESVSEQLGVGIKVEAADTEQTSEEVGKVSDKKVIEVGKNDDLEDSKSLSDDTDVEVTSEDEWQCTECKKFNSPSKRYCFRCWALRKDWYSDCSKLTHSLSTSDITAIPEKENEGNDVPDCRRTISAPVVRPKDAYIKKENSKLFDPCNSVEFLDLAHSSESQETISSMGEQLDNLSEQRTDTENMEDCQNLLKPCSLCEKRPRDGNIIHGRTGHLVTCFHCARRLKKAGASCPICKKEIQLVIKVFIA
Target sequence (Q00987 whole entry, looked up): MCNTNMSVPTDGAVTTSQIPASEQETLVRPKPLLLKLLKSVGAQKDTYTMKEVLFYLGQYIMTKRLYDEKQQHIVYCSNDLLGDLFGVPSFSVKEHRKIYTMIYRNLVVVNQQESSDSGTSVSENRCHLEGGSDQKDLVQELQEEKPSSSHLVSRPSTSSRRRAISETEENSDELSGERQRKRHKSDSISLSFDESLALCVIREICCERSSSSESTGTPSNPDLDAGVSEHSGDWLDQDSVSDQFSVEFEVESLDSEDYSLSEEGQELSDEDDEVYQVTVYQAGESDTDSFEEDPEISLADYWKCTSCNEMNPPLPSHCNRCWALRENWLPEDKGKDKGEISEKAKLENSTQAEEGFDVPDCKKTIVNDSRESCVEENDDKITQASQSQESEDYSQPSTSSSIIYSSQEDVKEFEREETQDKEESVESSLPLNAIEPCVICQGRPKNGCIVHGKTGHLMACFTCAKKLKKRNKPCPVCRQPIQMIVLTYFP
Mdm2 MdmX conf: Mdm2-MdmX complex disruptors, retested hits, confirmation, luminescence, single concentration. shares compounds with Mdm2 MdmX PPI. Mdm2-MdmX binding, luminescent assay. inhibition, % at 8 µM. 10,000 tested, 55% active. AID 489028, 2010; in the data active = inhibition above about 40%
Full FLuc ctr: full-length luciferase signal inhibition, confirmation, counter-screen for Mdm2/MdmX interaction inhibitor project, cell-based, single concentration, SaOS-2; 6,200 tested, 77% active; AID 504607, 2011; shares compounds with Mdm2 MdmX PPI; inhibition, % at 8 µM; SaOS-2 full-length luciferase counterscreen, luminescence;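 active = mean inhibition at 8 µM reaching about 37%, which flags the compound as non-specific, limit read from the data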;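 also: p53-null SaOS-2 cells with luciferase driven by a doxycycline-inducible promoter; compound on cells about two nights before reading with doxycycline added after day one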
Each line names hits and unclear results; the compound was inactive in the other large screens (follow-up assays come after a bar, where shown).

COc1cc(/C=C2\SC(=S)N(CCC(=O)NC3CCCC3)C2=O)cc(OC)c1OC	none
Cc1ccc(C(=O)N/N=C/c2cc(Br)ccc2O)cn1	Mdm2 MdmX PPI 51 | Mdm2 MdmX conf inactive
CC1CCN(c2ccc3nnc(CCC(=O)N4CCN(c5ccc(F)cc5)CC4)n3n2)CC1	none
CCOc1ccc(NC(=S)N2CCN(S(C)(=O)=O)CC2)cc1	none
CC(C)[C@H](CO)Nc1nc(NCc2ccc(S(N)(=O)=O)cc2)c2ncn(C(C)C)c2n1	Mdm2 MdmX PPI 79 | Mdm2 MdmX conf 64 | Full FLuc ctr 51
COc1ccc(/C(N)=N/OC(=O)CC2CCCCC2)cc1OC	Mdm2 MdmX PPI 67 | Mdm2 MdmX conf inactive
COc1ccc(-c2ccc(N(C)C)cc2)cc1[C@H]1[C@H]2C=CC[C@@H](C)[C@@H]2C(=O)N1Cc1ccccc1	none
Cc1ccc(S(=O)(=O)N2CCN(c3ccc(S(=O)(=O)N4CCOCC4)cn3)CC2)cc1	Mdm2 MdmX PPI 66 | Mdm2 MdmX conf inactive
CCCCN(CCCNC(=O)CN1C(=O)COc2ccc(S(=O)(=O)N3CCC(C)CC3)cc21)Cc1ccccc1	none
CN(C)S(=O)(=O)c1ccc(-c2csc(N/N=C/c3ccco3)n2)cc1	Mdm2 MdmX PPI 72 | Mdm2 MdmX conf inactive
CCc1ccccc1N(C(=O)CNC(=O)c1ccco1)C(C(=O)NC1CCCC1)c1cccnc1 (centres undefined)	none (no result: CSC inhib)
CC(C)(C)c1nc2ccccc2c2nnc(SCC(=O)Nc3nc4ccccc4s3)n12	none
CCCCn1c(SCC(=O)Nc2nccs2)nc2ccccc2c1=O	Mdm2 MdmX PPI 65 | Mdm2 MdmX conf inactive
CC[C@@H](C)[C@H](CN[C@H](CNC)C(C)C)NC[C@@H](C)c1ccc(CC(C)C)cc1	Mdm2 MdmX PPI 98 | Mdm2 MdmX conf 100 | Full FLuc ctr 52
O=C(N/N=C/c1ccccc1)c1cc(-c2ccc3c(c2)OCO3)n[nH]1	none
O=c1c(N=Nc2ccc(O)cc2)c(-c2ccccc2)[nH]n1-c1ccc([N+](=O)[O-])cc1	Mdm2 MdmX PPI 100 | Mdm2 MdmX conf inactive
COc1cc(C2C(C#N)=C(N)Oc3c2ccc2ccccc32)ccc1OCC(=O)Nc1ccc(C)cc1 (centres undefined)	none
CCC(Oc1ccccc1)C(=O)NCCCN1CCOCC1 (centres undefined)	none
CC(=O)[C@H]1[C@H]([C@H](O)[C@H](O)CO)O[C@](O)(C(=O)O)C[C@@H]1O	none (no result: aSyn 5UTR inh)
COc1ccc2nc(NC(=O)c3cccc(-c4cc5ccccc5oc4=O)c3)sc2c1	CSC inhib inconclusive, Mdm2 MdmX PPI 78 | Mdm2 MdmX conf 64 | Full FLuc ctr 120
CCCCCc1cc(=O)oc2c(C(CCN(CC)CC)c3ccc(N(C)C)cc3)c(OC)cc(OC)c12 (centres undefined)	Mdm2 MdmX PPI 90 | Mdm2 MdmX conf inactive
Cc1ccc(NC(=O)c2ccc(C(=O)c3ccccc3)cc2)nc1	none
COc1cc(CCNC(=O)CCCn2c(=O)c3cccn3c3cccnc32)cc(OC)c1OC	none
C[C@@H](CN1C2=NC[C@H](Cc3ccccc3)N2C[C@H]1Cc1ccc(O)cc1)NC(=O)CCC1CCCCC1	none
CCOC(=O)c1ccc(NC(=O)Nc2cccc(C)n2)cc1	Mdm2 MdmX PPI 57 | Mdm2 MdmX conf inactive
C[C@H]1CN([C@@H](C)CO)C(=O)c2cccc(NC(=O)Nc3ccc(C(F)(F)F)cc3)c2O[C@@H]1CN(C)Cc1ccc(Cl)c(Cl)c1	Mdm2 MdmX PPI 72.3 (no result: CSC inhib, aSyn 5UTR inh) | Mdm2 MdmX conf 49.3 | Full FLuc ctr 75.5
